The term AC50 denotes the concentration giving half of the maximal activity seen.

Each structure is given as a SMILES string. Out of some 2,500 compounds screened, about 360 (14%) were called active. These entries were drawn from the full list. A number with no mark means an inactive call.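 How the source made its calls: active means signal-lowering compounds whose fitted half-maximal concentration AC50 is no higher than ten times their top tested concentration; inconclusive means flat curve with 30 to 70% inhibition, or poor fit; inactive means flat within 30%, signal increase, or AC50 above limit.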

Consider 15 molecules from PubChem BioAssay AID540356 (Broad Institute, 2011).

This assay is described as follows: HRP/luminol detection interference without ALR, dose response, artefact control for ALR inhibitor project, biochemical, luminescence, no ALR or DTT, cherry-pick (AID 540356).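 On activity change, negative = inhibition: 0% = median of neutral control wells and -100% = median of quercitin 100 µM wells.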 The note with it: HRP/H2O2 luminol luminescence counterscreen; series mostly up to 10 µM; activity change, negative = inhibition: at the top concentration. For orientation: A counterscreen serves to expose hits that act by an unwanted route or on another target.
Consider `Cc1ccc(/C=C2\C(=O)NC(=O)N(CCc3ccc(F)cc3)C2=O)s1`, for which the “activity change, negative = inhibition” value was 2.22%.
On to `CCCN1CCc2cccc3c2[C@H]1Cc1ccc(O)c(O)c1-3`, for which the AC50 was 9.91 µM (active).
As for `NCCc1ccc(O)c(O)c1`, the AC50 is 6.13 µM (active).
As to `Cn1c(O)c(/C=N/Nc2ccccc2)c(=O)n(C)c1=O`, the AC50 is 1.32 µM (active).
For `CCNc1ccc(P(=S)(N(C)C)N(C)C)cc1`, the “activity change, negative = inhibition” value was -0.242%.
The same measure, in the same setting: in the case of `C=CCN1C(=O)NC(=O)/C(=C\c2ccc(-c3ccccc3[N+](=O)[O-])o2)C1=O` it was 1.87%; in that of `CCc1ccc(N2C(=O)NC(=O)/C(=C\C=C\c3ccco3)C2=O)cc1`, 2.01%; in that of `CNCCc1ccc(O)c(O)c1`, -17%.
As for `O=C(O)C12C3CCCC1C32c1ccccc1` (stereo not given), the “activity change, negative = inhibition” value is 0.261%.
On the same count and under the same terms, in the case of `CC1=NN(c2ccccc2)C(=O)C1/C=C1/C(=O)NC(=O)N(c2cc(C)cc(C)c2)C1=O` (stereo not given) it was 0.554%.
On the same count and under the same terms, to `N/C(=N\[N+](=O)[O-])N/N=C/c1ccc(O)cc1` belongs -14.1%.
`C/C(CCc1c[nH]c2ccccc12)=N\O`: the “activity change, negative = inhibition” value is -1.34%.
Still for that read-out and setting: to `Cc1ccc(/C=C2\C(=O)NC(=O)N(Cc3ccccc3Cl)C2=O)o1` belongs -6.1%; to `CN=C(SCc1ccccc1)c1c(O)n(C)c(=O)n(C)c1=O`, 1.96%.
Regarding `CC(=O)Nc1ccccc1OP1(=O)COc2ccccc2OC1`, the “activity change, negative = inhibition” value was 3.51%.
